Bioassay records deposited in PubChem by several laboratories.
Jurkat NFkB inh: lowers PMA/ionomycin-induced NF-kB signal in Jurkat cells; PMA/ionomycin-induced NF-kB luciferase reporter, luminescence; inhibition, % at 4 µM; 0.53% of 330,000 active; in the data active = inhibition above about 50%
EBV LMP1 NFkB: reduces LMP1-driven NF-kappaB luciferase signal; LMP1-induced NF-kappaB luciferase reporter cells, luminescence; inhibition, % at 12.5 µM; 0.69% of 350,000 active; AID 504558; in the data active = inhibition above about 41%; inconclusive = no clear call, values can overlap the other calls;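 note: 0% = neutral control wells and 100% = reference inhibitor control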
697 NFkB inh: lowers PMA/ionomycin-induced NF-kB signal in 697 B cells | 697 B-cell NF-kB luciferase reporter, 16 h | inhibition, % at 4 µM | 0.33% of 330,000 active; in the data active = inhibition above about 35%
Shn3 inh set2: inhibitors of Schnurri-3 3'UTR reporter in osteoblasts; Clone20 osteoblast Shn3 3'UTR firefly luciferase, 24 h; inhibition, % at 12.5 µM; 0.52% of 360,000 active; AID 588674;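 active = mean inhibition of at least 75% with every replicate also reaching 75%; inconclusive = mean inhibition at least 75% but some replicate below; inactive = mean inhibition below 75%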;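 note: 0% = median of neutral control wells and 100% = pilot-screen positive control compound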
MITF TRPM1 inh: MITF TRPM1 promoter inhibition in SK-MEL-5 cells | AID 488899 | inhibition, % at 12.5 µM | SK-MEL-5 TRPM1 promoter luciferase, 24 h | 0.83% of 330,000 active;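 active = mean inhibition across replicates of 60% or more, whatever share of single replicates reaches that level; inconclusive = some that reach 60%, reason not given; inactive = mean inhibition across replicates below 60%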
Gli-Sufu block: Gli-Sufu pathway antagonism. 0.74% of 340,000 active. Sufu-KO-LIGHT fibroblasts, Gli luciferase reporter luminescence. inhibition, % at 5 µM. AID 588413;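 active = inhibition above about 55%, limit read from the data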;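 note: 0% = DMSO-treated cells and 100% = wells with medium but no cells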
Gli antag conf: Gli-SUFU antagonism confirmation, single concentration; shares compounds with Gli-Sufu block; Sufu-KO-LIGHT cells, Gli luciferase reporter, luminescence; inhibition, % at 5 µM; 40% of 2,500 active; AID 602428;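 active = mean inhibition at 5 µM reaching about 45%, limit read from the data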;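 note: plate controls were DMSO-treated cells for no effect and wells lacking cells for full effect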
SufuKO cytotox: cytotoxic in Gli-SUFU antagonist counter-screen | Sufu-KO-LIGHT cells cytotoxicity, ATP luminescence | AID 651994 | cytotoxicity, % at 5 µM | 32% of 2,500 active | shares compounds with Gli-Sufu block;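 active = mean cytotoxicity at 5 µM above about 25%, limit read from the data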;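 note: cells exposed to compound overnight for roughly 16 to 18 hours; plate controls were DMSO wells with cells for no effect and medium without cells for full effect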
Wnt3a cs: inhibits Wnt3a reporter, counter-screen for Gli-SUFU antagonists; shares compounds with Gli-Sufu block; Wnt-LIGHT cells, Wnt3a-driven luciferase reporter, luminescence; inhibition, % at 6.25 µM; 20% of 2,500 active; AID 651995;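 active = mean inhibition above about 25%, limit read from the data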
An asterisk follows results filed as active; ? = inconclusive; / = no result shown. A selection: hits, their analogues and other compounds. The true share with any hit is near 2.3%.

SMILES	Jurkat NFkB inh	EBV LMP1 NFkB	697 NFkB inh	Shn3 inh set2	MITF TRPM1 inh	Gli-Sufu block	Gli antag conf	SufuKO cytotox	Wnt3a cs
O=C(c1cc(F)ccc1F)N1CCC(N2CCC(C(=O)N3CCCC3)CC2)CC1	0.4	-6.2	-8.6	-27.5	-10.8	56.7*	13.3	18.0	-19.4
Cc1c(C(=O)N2CCN(c3ccccc3)CC2)oc2c1C(=O)CC(C)(C)C2	4.5	5.2	22.2	5.9	2.1	7.7	/	/	/
COC(=O)c1cc(S(=O)(=O)N2CCN(c3ccc([N+](=O)[O-])cc3)CC2)c[nH]1	16.2	3.8	-7.5	23.2	2.8	51.0	21.0	-1.1	-68.1
CCN(CC)S(=O)(=O)c1ccc(C)c(NC(=S)N2CCN(Cc3ccc4c(c3)OCO4)CC2)c1	26.9	11.7	-17.8	79.5	20.4	64.0*	42.6	23.5	7.0
COCCNc1nnc(SC(C)C(=O)Nc2c(C)n(C)n(-c3ccccc3)c2=O)s1 (stereo not drawn)	15.2	-1.6	-2.6	0.0	10.6	-10.9	/	/	/
COc1cc(/C=N/NC(=O)c2ccccc2O)ccc1OC(=O)CC1SC(=O)NC1=O (stereo not drawn)	1.4	-0.5	9.1	-14.9	-21.2	57.5*	6.8	7.2	-48.4
O=C(Cn1ccc([N+](=O)[O-])n1)N1CCCc2ccccc21	-65.0	-16.5	-53.4	-25.6	-5.7	-1.4	/	/	/
O=C(c1cccc(S(=O)(=O)N2CCN(c3ccccc3)CC2)c1)N1CCCC(C(F)(F)F)C1 (stereo not drawn)	20.5	22.1	-38.0	?	26.6	55.0	56.7*	15.4	-4.8
CCOc1ccc(N(CC(=O)Nc2ccccc2OC)S(=O)(=O)c2ccccc2)cc1	49.6	16.0	-9.1	-30.6	32.1	54.1	47.1*	60.1*	-30.0
COc1cc(CN(C)CC2CCCN(CCc3ccc(F)cc3)C2)c(Cl)cc1O (stereo not drawn)	-3.4	9.5	-0.8	-7.6	5.8	55.1*	15.2	6.5	-25.4
C(#Cc1ccccc1)C[N+]1(CC#Cc2ccccc2)CCCC1	8.7	-7.7	-27.3	72.9	38.5	76.5*	74.7*	17.6	6.3
COc1ccc(CC(=O)Nc2cc(=O)n(C)c(=O)n2C)cc1	1.1	-1.4	-8.8	-10.3	-1.4	6.5	/	/	/
CCCCc1nc(N2CCN(C(=O)c3ccco3)CC2)c(C#N)c2c1CCCC2	-3.0	5.9	-12.7	3.8	20.2	66.4*	24.7	11.6	35.0*
CCOC(=O)Nc1ccc2c(c1)N(C(=O)CNC)c1ccccc1CC2	-5.3	3.2	4.0	-11.6	0.0	51.2	8.1	-1.6	-14.2
C=Cc1ccc(Cn2c(=O)n(C)c(=O)c3sccc32)cc1	0.8	12.9	-19.4	54.5	6.8	53.8	34.7	16.4	4.2
CC(C)COc1ccc(C/C(N)=N/n2cnnc2)cc1	20.2	1.3	-10.5	79.0	13.9	62.2*	46.4*	20.2	26.3*
CCCn1c(SCC(=O)Nc2sc(C)c(C)c2C#N)nnc1C(C)C	18.8	1.7	8.1	-14.6	7.0	-0.7	/	/	/
C/C(=N\NC(=O)C(=O)Nc1cccc(Cl)c1)c1ccncc1	13.1	-3.0	-10.6	79.8	3.0	61.0*	59.5*	35.0*	13.2
CC1(c2nnc(Cc3ccccc3)o2)CC(c2ccccc2Br)=NO1 (stereo not drawn)	8.9	2.6	14.1	0.4	6.9	-8.1	/	/	/
O=C(O)C1CCN(C(=O)c2ccccc2Cl)CC1	-0.8	-17.7	15.2	-7.3	6.2	-0.2	/	/	/
CN(C[C@@H](Cc1cccc2ccccc12)N(C[C@H](Cc1ccccc1)N(CCc1ccccc1)N=O)N=O)N=O	16.0	-2.4	25.7	25.1	-11.6	60.0*	7.0	9.7	-11.6
Cc1ncc(CO)c(/C=N/NC(=O)c2cc(Br)ccc2O)c1O	-1.9	-2.3	8.7	-0.9	41.4	96.2*	9.2	21.5	3.1
O=C(c1cccc(S(=O)(=O)N2CCCc3ccccc32)c1)N1CCN(c2ccccc2)CC1	-6.6	5.7	13.0	3.3	3.6	52.2	19.2	9.6	-36.8
COc1ccc(S(=O)(=O)NC(=O)C2(C)CCN2C(=O)CC2CCCCC2)cc1OC (stereo not drawn)	/	/	/	-8.2	/	/	/	/	/
COCCOC1CCN(C(=O)c2cc(COc3ccc(-n4cncn4)cc3)on2)CC1	10.0	-0.3	10.0	22.8	3.8	24.0	/	/	/
SMILES	Jurkat NFkB inh	EBV LMP1 NFkB	697 NFkB inh	Shn3 inh set2	MITF TRPM1 inh	Gli-Sufu block	Gli antag conf	SufuKO cytotox	Wnt3a cs
O=C1CCN(CCc2ccccc2)CCN1[C@H](CSc1ccccc1)Cc1ccccc1	-2.6	-0.3	-6.7	59.5	-15.0	62.1*	26.9	22.7	-12.0
COc1ccc(/C=N\NC(=O)c2c(C)nc3ccc(Br)cn23)cc1	44.1	6.9	9.5	4.3	27.5	61.1*	50.1*	48.5*	-30.0
Clc1ccc(-c2cn(-c3ccc(Cl)cc3)c3[n+]2CCCCC3)cc1	14.3	-3.6	9.9	17.3	5.8	57.8*	58.3*	29.3*	-42.9
O=C(O)C1CCC(Cn2c(SCc3cc(=O)n4cc(Br)ccc4n3)nc3ccsc3c2=O)CC1 (stereo not drawn)	-2.4	10.7	13.0	-4.7	5.2	18.6	/	/	/
O=C(c1cc(-c2ccc(Cl)c(Cl)c2)on1)N1CCCCCC1	-108.3	-42.4	-115.2	-113.9	-128.0	-100.8	/	/	/
Nc1nc(N)c2[nH]cnc2n1	-5.7	/	9.0	/	/	-56.4	/	/	/
CC(C)NC(=O)C1Cc2c(-c3ccc4c(c3)OCO4)ccnc2O1 (stereo not drawn)	/	/	/	-13.5	/	/	/	/	/
CCOC(=O)C1CCCN(C2CCN(Cc3nc(Cc4ccccc4)no3)CC2)C1 (stereo not drawn)	5.6	-0.4	28.6	-2.4	7.0	50.0	23.3	10.4	-28.6
CN(Cc1cnc2nc(N)nc(N)c2n1)c1ccc(C(=O)NC(CCC(=O)O)C(=O)O)c2ccccc12 (stereo not drawn)	/	?	/	44.4	42.0	57.9*	37.7	29.4*	2.5
Cc1ccc(C[n+]2cc(-c3ccc(Cl)cc3)n3c2CCC3)cc1	8.1	5.9	-22.4	11.7	39.8	76.8*	79.0*	32.4*	18.7
Cc1cc(N2CCN(c3ccc(C(F)(F)F)cc3[N+](=O)[O-])CC2)c2ccccc2n1	-1.7	5.2	-80.8	52.7	9.7	51.7	34.2	19.4	-53.4
COc1ccc(N(C(=O)c2cnccn2)C(C(=O)NC2CCCCC2)c2ccc(Cl)cc2)cc1 (stereo not drawn)	-1.3	4.1	-2.1	-16.7	-3.6	-4.0	/	/	/
Brc1ccc(-c2csc(N3CCCCCC3)n2)cc1	-20.6	46.3*	18.6	-3.7	-33.3	50.7	59.0*	1.0	27.2*
